Sampled rows, rich in hits. Any-hit rate of the full collection: about 2.5%.
MEKK3 PB1 HTS = modulators of MEKK3-MEK5 PB1 binding, primary screen, biochemical, wildtype MEKK3, multiplex bead flow cytometry, Alexa488-MEK5 | bead-based flow cytometry, Alexa488-MEK5 binding to MEKK3; actives lie on both sides; 0 = blocked by unlabeled MEK5, 100 = vehicle | binding response (% of control), % at 10 µM | 1.4% of 290,000 active | AID 1529, 2009;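 active means binding response more than 3 SD above or below the average of its plate-row segment, actives on both sides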;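 further: Alexa488 bead fluorescence after subtracting the streptavidin-only scavenger bead signal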
MEKK2mut PB1 HTS = MEK5 binding signal on mutant MEKK2 PB1, primary screen, biochemical, multiplex bead flow cytometry, Alexa488-MEK5; Alexa488-MEK5 binding to MEKK2 mutant; percent response, % at 10 µM; 0.35% of 290,000 active; AID 1530, 2009; in the data active means percent response above about 24%, passing the limit was not always enough
GRK2 aptamer HTS = compounds blocking aptamer binding on GRK2 – biochemical, human GRK2, bead flow cytometry, HTS, primary screen; FAM-aptamer displacement from GRK2; inhibition of aptamer binding, % at 10 µM; AID 488847, 2010; Beta-adrenergic receptor kinase 1 (Homo sapiens), P25098; 0.59% of 330,000 active;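 active means inhibition of aptamer binding above 40%, roughly 3 SD of noise, on plates passing a quality check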;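 further: median bead fluorescence of bound FAM aptamer so fluorescent compounds give negative values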
Target sequence (P25098 whole entry, looked up): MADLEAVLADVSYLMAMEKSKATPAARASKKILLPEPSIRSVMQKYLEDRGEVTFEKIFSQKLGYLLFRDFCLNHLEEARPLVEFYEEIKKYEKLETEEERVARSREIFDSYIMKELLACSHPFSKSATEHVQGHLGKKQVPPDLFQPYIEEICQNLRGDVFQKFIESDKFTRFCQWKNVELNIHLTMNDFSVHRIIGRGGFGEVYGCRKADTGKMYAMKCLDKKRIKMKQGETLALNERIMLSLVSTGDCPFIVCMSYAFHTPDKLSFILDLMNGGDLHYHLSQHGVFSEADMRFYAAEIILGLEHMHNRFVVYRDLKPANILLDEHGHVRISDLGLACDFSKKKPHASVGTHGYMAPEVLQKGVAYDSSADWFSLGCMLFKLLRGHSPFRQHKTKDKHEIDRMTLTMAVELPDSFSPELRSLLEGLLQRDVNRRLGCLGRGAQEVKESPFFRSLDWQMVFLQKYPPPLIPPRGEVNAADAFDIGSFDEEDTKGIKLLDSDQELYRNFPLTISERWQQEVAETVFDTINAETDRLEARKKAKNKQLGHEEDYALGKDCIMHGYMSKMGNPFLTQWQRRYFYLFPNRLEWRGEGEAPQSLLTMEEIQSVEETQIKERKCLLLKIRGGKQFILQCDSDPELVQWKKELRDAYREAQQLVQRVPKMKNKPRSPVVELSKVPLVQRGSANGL
MEKK2 WT-MEK5 = modulators of MEK5 binding to wildtype MEKK2, primary screen, biochemical, multiplex bead flow cytometry, Alexa488-MEK5; Mitogen-activated protein kinase kinase kinase 2 (Homo sapiens), Q9Y2U5; Alexa488-MEK5 binding to MEKK2 WT; actives lie on both sides; binding response (% of control), % at 10 µM; 1.1% of 290,000 active; AID 1531, 2009; in the data active means binding response below about 67% or above about 130%
MEKK2wt confirm = modulators of MEK5 binding to wildtype MEKK2, confirmation, biochemical, single concentration, multiplex bead flow cytometry. binding response (% of control), % at 10 µM. shares compounds with MEKK3 PB1 HTS. Alexa488-MEK5 binding to MEKK2 WT; actives lie on both sides. 2.4% of 5,900 active. AID 1892, 2009; in the data active means binding response below about 16% or above about 210%; inactive means in between
MEKK2mut-MEK5 = mutant MEKK2 PB1-MEK5 binding signal retest – biochemical, single concentration, multiplex bead flow cytometry, confirmation; shares compounds with MEKK3 PB1 HTS; Alexa488-MEK5 binding to MEKK2 mutant; percent response, % at 10 µM; 2% of 5,900 active; AID 1893, 2009; in the data active means percent response mostly above about 71%, no sharp cut-off; inactive means mostly below about 38%;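 further: higher means compound restores mutant binding toward wildtype level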
MEKK3 confirm = MEKK3 wild-type PB1 binding to MEK5, inhibitors, confirmation, biochemical, bead multiplex flow cytometry, single concentration, wildtype; shares compounds with MEKK3 PB1 HTS; Alexa488-MEK5 binding to MEKK3; stronger effect = lower value; binding response (% of control), % at 10 µM; 1.8% of 5,900 active; AID 1894, 2009;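 active means binding response below 72% of control, or above a set upper limit, though filed actives all read lower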
A number is an active result; - = inactive; . = no result given; ! = not confirmed by another sample; [ ] = another dose, or the depositor's remark.

SMILES	MEKK3 PB1 HTS	MEKK2mut PB1 HTS	GRK2 aptamer HTS	MEKK2 WT-MEK5	MEKK2wt confirm	MEKK2mut-MEK5	MEKK3 confirm
O=C(CC(c1ccccc1)c1ccccc1)Nc1ccc2c(c1)OCCO2	-	-	-	-	.	.	.
CCC1=C(OC(=O)N(CC)CC)N2C(=O)OC(=NCc3ccccc3)[C@]2(C)[C@H]2C1=CC[C@H]1C(=O)N(CC(=O)OC)C(=O)[C@H]12	-	-	-	-	.	.	.
COCCCNc1oc(COc2ccc(Cl)cc2Cl)nc1C#N	-	-	-	-	.	.	.
O=C(NC1=NCCS1)C1COc2ccccc2O1 (stereo not drawn)	1.0[inhibitor]	-	-	-1.0[inhibitor]	-	-	-
N#CC1=C(N)OC2=C(C(=O)CCC2)[C@]12C(=O)N(CC(N)=O)c1ccccc12	0.0[inhibitor]	-	-	-1.0[inhibitor]	-	-	-
O=C1CN(C(=O)COc2c(F)c(F)cc(F)c2F)c2ccccc2N1	-	-	-	-	.	.	.
O=C(NNC(=S)Nc1ccccc1)c1ccccc1[N+](=O)[O-]	5.0[inhibitor]	-	-	7.0[inhibitor]	-	-	-
COc1ccc(CN2CCN(Cc3ccon3)CC2CCO)c(C)c1C (stereo not drawn)	-	-	-	-	.	.	.
CCN(CCS(=O)(=O)c1ccc(Cl)cc1)C(=O)Nc1ccc(Cl)cc1	-	-	-	-	.	.	.
O=C(COc1ccc(S(=O)(=O)Nc2ccc(Cl)cc2)cc1)N1CCOCC1	-	-	-	-	.	.	.
Cc1cccc(C(=O)NCc2nnc3c4ccccc4c(-c4ccccc4)nn23)c1	146.0	-	-	-	-	-	-
COc1ccc(C[C@H]2CN3C(=NC[C@H]3C)N2CCNC(=O)c2ccc(C)c(Br)c2)cc1	-	-	.	-	.	.	.
Cc1ccc2cccc(S(=O)(=O)NC3CCS(=O)(=O)C3)c2n1 (stereo not drawn)	2.0[inhibitor]	-	-	-1.0[inhibitor]	-	-	-
COC(=O)C(NC(=O)c1ccccc1)(Nc1cc(C)cc(C)n1)C(F)(F)F (stereo not drawn)	126.0	-	-	-	-	-	-
COc1ccc(NC(=O)CSc2nnc(Cc3cccn3C)n2CCc2ccccc2)cc1OC	-	-	-	-	.	.	.
O=C(CSc1nnc(-c2ccccc2)o1)NC(=O)Cc1ccccc1	.	.	-	.	.	.	.
CC1(C)CC(=O)C2=C(C1)NC(SCC(=O)Nc1ccccc1)=C(C#N)C2c1ccco1 (stereo not drawn)	.	.	-	.	.	.	.
CCCn1c(N)c(C(=O)CSc2nnc(C)n2Cc2ccccc2)c(=O)n(C)c1=O	-	-	-	-	.	.	.
Cc1cc(C)cc(C(=O)NCC(=O)OCC(=O)NCc2ccco2)c1	-	-	-	-	.	.	.
N=C1CCCN1CC(=O)c1ccc(Cl)cc1	131.0	-	-	-	-	-	-
CCOc1ccc(CNCCNC(=O)c2nonc2N)cc1	-	-	-	-	.	.	.
COc1cc2c3nnc(-c4ccc(F)cc4)c-3cn(Cc3cccc(F)c3)c2cc1OC	39[inhibitor]	-	-	-	-	-	-
CC1CC(C)CN(CCCNC(=O)C2CCN(S(=O)(=O)N3CCCCC3)CC2)C1 (stereo not drawn)	123.0	-	-	-	-	-	-
O=C(NC(=S)NCc1cccnc1)c1ccccc1[N+](=O)[O-]	2.0[inhibitor]	-	-	2.0[inhibitor]	-	-	-
CSc1ccc(CNCCCSc2ncccn2)cc1	-	25	-	147	-	-	-
CCC(=O)NCCNc1ccc([N+](=O)[O-])cn1	74.0[inhibitor]	-	-	-	-	-	-
Cc1ccc2[nH]c(=O)c(C3=NN(C(=O)CCC(=O)O)C(c4cccs4)C3)c(-c3ccccc3)c2c1 (stereo not drawn)	133	-	-	-	-	-	-

Source: PubChem (NMMLSC)
